Screening results deposited in PubChem by National Center for Advancing Translational Sciences (NCATS).
DT40 TDP1 CPT: growth inhibition of DT40 Tdp1-/-;hTDP1 cells with camptothecin (screen for TDP1 inhibitors). chicken DT40 Tdp1-/-;hTDP1 cells + 20 nM CPT, ATP luminescence, 48 h. 420,000 compounds, 12% hits. Potency, µM (titrated, usually from 46.2 µM), for the others: at the top dose activity change, negative = growth inhibition, hits mostly inhibitors; further: nearly all actives have a fitted effect of over 55% in size
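Chicken DT40 Tdp1-/- cells stably complemented with human TDP1 were seeded at 400 cells/well in medium containing 20 nM camptothecin, exposed to pin-transferred compounds, and grown at 37 °C for at least 48 hr. Viability was read as ATP luminescence.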
RORgamma inh: blocks mouse ROR gamma transcriptional activity | Drosophila S2 Gal4-RORgamma UAS-luciferase reporter, 20 h | AID 2551 | P51450 | 310,000 compounds, 5.4% hits | Potency, µM (highest dose often 53.6 µM), for inactives: at the top dose activity change, negative = inhibition, usual class: inhibitors; further: nearly all actives have a fitted effect of over 60% in size
Target sequence (P51450 whole entry, looked up, the tested form may be a part): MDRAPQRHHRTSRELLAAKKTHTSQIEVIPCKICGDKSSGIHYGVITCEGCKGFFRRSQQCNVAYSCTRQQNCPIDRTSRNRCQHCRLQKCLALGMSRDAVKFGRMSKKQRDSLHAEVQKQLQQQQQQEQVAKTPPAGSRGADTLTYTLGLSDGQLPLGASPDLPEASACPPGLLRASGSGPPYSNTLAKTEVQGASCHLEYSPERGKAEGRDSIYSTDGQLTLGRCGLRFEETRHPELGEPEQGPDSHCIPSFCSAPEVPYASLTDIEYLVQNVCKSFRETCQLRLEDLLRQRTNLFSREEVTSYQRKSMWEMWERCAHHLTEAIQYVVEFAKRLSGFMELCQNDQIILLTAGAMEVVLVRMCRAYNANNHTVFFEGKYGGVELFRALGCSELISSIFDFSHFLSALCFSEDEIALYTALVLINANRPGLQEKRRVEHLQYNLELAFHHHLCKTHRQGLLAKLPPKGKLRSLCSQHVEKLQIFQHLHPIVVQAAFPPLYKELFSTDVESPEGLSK
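Compounds are pin-transferred onto Drosophila Schneider cells expressing a copper-inducible Gal4–ROR gamma transactivation domain fusion. After 1 hr, copper sulfate is added to 700 uM final; luciferase is read 20 hr later.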
DT40 TDP1 no CPT: qHTS for Inhibitors of human tyrosyl-DNA phosphodiesterase 1 (TDP1): qHTS in cells in absence of CPT | DT40 Tdp1-/- hTDP1 cells, no CPT, ATP luminescence, 48 h | Potency, µM (titrated, usually from 46.2 µM), without a hit: at the top dose activity change, negative = growth inhibition, most hits filed as inhibitors | 420,000 compounds, 15% hits; further: nearly all actives have a fitted effect of over 55% in size
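Luminescent ATP content (CellTiter-Glo) served as the growth readout. Knockout chicken DT40 cells expressing human TDP1 were exposed to compounds without camptothecin for a minimum 48 hr at 37 °C.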
12-LOX inh: ALOX12 (human) lipoxygenase inhibition; P18054; 580,000 compounds, 1.1% hits; purified 12hLO, xylenol orange hydroperoxide absorbance; Potency, µM (highest dose often 108 µM), for the others: at the highest dose activity change, negative = inhibition, most hits filed as inhibitors
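Hydroperoxide product was detected by ferrous iron/xylenol orange as the 573 to 405 nm absorbance ratio. Arachidonic acid at 40 uM (final) was turned over for 30 min at room temperature by 150 nM human 12hLO, pH 7.0 Hepes buffer, after 15 min compound preincubation.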
ELG1 DNA repair: inhibitors of ELG1-dependent DNA repair in HEK293T cells | HEK293T ELG1-luciferase reporter, luminescence, 16 h; DNA damage induced by 5-fluorouridine | Potency, µM (titrated, usually from 46.1 µM), inactives show at the top dose activity change, negative = inhibition, hits mostly inhibitors | 330,000 compounds, 2.3% hits; further: nearly all actives have a fitted effect of over 55% in size
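DMSO vehicle served as the neutral condition. Each well held 2,000 cells given 5-fluorouridine plus compound; after 16 hr at 37 °C/5% CO2, ONE-Glo was added and luciferase measured 30 min later.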
VP16 counter: inhibits Gal4-VP16 luciferase reporter, ROR gamma counter-screen; Drosophila S2 Gal4-VP16 UAS-luciferase, luminescence, 20 h; Potency, µM (highest dose often 53.6 µM), for inactives: at the highest dose activity, negative = inhibition, hits mostly inhibitors; 310,000 compounds, 3.5% hits;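 further: Gal4-VP16 expression switched on by copper sulfate through the metallothionein promoter; nearly all actives have a fitted effect of over 50% in size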
* = called active by the depositor; ? = inconclusive; · = not tested or not shown; [ ] = another dose, or the depositor's remark. A selection: hits, their analogues and other compounds. The true share with any hit is near 15%. The call rests on the fitted dose curve; in most records, active means well fitted curve in the direction sought with a large enough effect; inconclusive means small, poorly fitted or top-dose-only effect, or another doubt; inactive means no such curve, though single readings can be large; an effect the other way counts as inactive or inconclusive. On the % scale 0 is the no-effect control and ±100 the full control effect; potency means the concentration at half of the fitted maximal effect.

SMILES	DT40 TDP1 CPT	RORgamma inh	DT40 TDP1 no CPT	12-LOX inh	ELG1 DNA repair	VP16 counter
C#CCN(Cc1ccc(C)cc1)C(=O)CCC(=O)CCC(=O)c1ccc(C)s1	·	·	·	-12.4%	·	·
C=CCn1c(C(CCCC)CC(O)COCCC)n[nH]c1=S (stereo not drawn)	-0.7%	7.08µM*	18.8%	-6.9%	7.4%	?
CCOC(=O)N1CCC(Nc2ncnc3c2cnn3-c2ccccc2)CC1	?	?	11.2µM*	9.7%	?	?
COc1ccc(-c2nn(-c3ccccc3)cc2/C=C/C(=O)OCC(=O)Nc2ccccc2C#N)cc1	7.31µM*	18.9%	23.1µM*	-20.2%	5.8%	3.4%
COc1ccc(N2CCN(C(=O)Cc3csc(NC(=O)Nc4ccccc4OC)n3)CC2)cc1	16.4µM*	·	16.4µM*	?	16.4µM*	·
COc1ccccc1-c1nnc(SC(C(=O)N2CCOCC2)c2ccccc2)n1C1CCCCC1 (stereo not drawn)	·	·	·	7.0%	·	·
CC1(C)CCCC(C)(C#CCN2CCCCC2c2cccnc2)O1 (stereo not drawn)	·	·	·	-6.1%	·	·
O=C(O)c1cc(-c2cccs2)nc2ccc(Br)cc12	·	9.1%	·	-5.2%	-6.3%	-4.0%
Cc1cccc(CN(C(=O)c2ccco2)c2ccc(CC(=O)N(C)Cc3ccccc3)cc2)c1	·	·	·	-7.9%	·	·
Cc1ccc(-c2cc(C(=O)N3CCC(c4nc(C5CCOCC5)no4)C3)c3ccccc3n2)cc1C (stereo not drawn)	·	·	·	12.4%	·	·
S=C1NC2(CCCCC2)N=C1c1ccc(Br)cc1	·	·	·	-20.7%	·	·
COc1ccc(N(CC(=O)NCCSCc2ccco2)S(=O)(=O)c2ccccc2)cc1OC	?	-8.7%	?	0.7%	4.5%	0.1%
CCN(CC)S(=O)(=O)c1cccc(NC(=S)NC(=O)/C=C/c2ccc(S(=O)(=O)N3CCOCC3)cc2)c1	0.5%	?	?	?	?	6.2%
O=C(N/N=C/c1cccnc1)C1CC1	·	·	·	24.8%	·	·
Cc1ccccc1C(=O)N1CCN(c2ncnc3c2cnn3-c2ccccc2)CC1	20.6µM*	?	23.1µM*	6.3%	?	0.6%
O=S(Cc1cccc(Cl)c1)Cc1cccc(C(F)(F)F)c1 (stereo not drawn)	·	·	·	48.6%	·	·
CCCC[n+]1c(C)ccc2ccccc21	?	·	15.8µM*	·	·	·
Cn1c2ccccc2c(=O)c2c(=O)n(C3CCCCC3)c(-c3ccco3)nc21	23.1µM*	31.6%	?	?	?	-13.1%
Cn1ccnc1C(NC(=O)c1nn(C)c(=O)c2ccccc12)c1cccc(F)c1 (stereo not drawn)	·	·	·	20.1%	·	·
COc1cc(/C=N/NC(=O)c2sc3nc(C)cc(C)c3c2N)ccc1O	?	0.0%	3.26µM*	133.8%	0.3%	1.5%
Brc1cc2c(cc1CSc1ccccn1)OCCO2	·	·	·	29.6%	·	·
Cc1ccc2c(c1)C(O)(C1COC(C)(C)CC1=O)C(=O)N2C (stereo not drawn)	5.17µM*	-28.5%	3.26µM*	2.9%	7.5%	-17.2%
c1coc(-c2cc3nc(NC4CCCCC4)ccn3n2)c1	?	·	20.6µM*	44.7µM*	·	·
Nc1nccc2c1ncn2C1OC(CO)C(O)C1O (stereo not drawn)	7.31µM*	·	5.8µM*	-0.3%	·	·
COc1ccccc1N(C)S(=O)(=O)c1ccc(Cl)c(C(=O)NCC2(N(C)C)CCCCC2)c1	?	·	8.2µM*	-13.2%	?	·
SMILES	DT40 TDP1 CPT	RORgamma inh	DT40 TDP1 no CPT	12-LOX inh	ELG1 DNA repair	VP16 counter
CCN1C(=NCc2ccco2)N[C@@H](c2cccc(C(F)(F)F)c2)C(C(=O)OC)=C1C	16.4µM*	-10.9%	?	-70.6%	10.4%	-3.7%
Cc1ccc(C(=O)N(C)Cc2ccc(N3CCOCC3)cc2)cc1S(=O)(=O)NCc1ccccc1	?	·	-13.0%	16.5%	20.6µM*	·
CC(C)Oc1c(Cl)cc(CNC(C)(C)CO)cc1Cl	-24.8%	-39.1%	-17.1%	-17.6%	0.9%	3.6%
CC(C)Cc1ccc(C(C)C(=O)OCC(=O)c2c[nH]c3ccccc23)cc1 (stereo not drawn)	10.3µM*	?	13µM*	1.8%	?	17.8µM*
Cc1ccc(C)n1-c1nc(=S)[nH][nH]1	-19.0%	-30.5%	-8.1%	4.47µM*	0.0%	-1.1%
Cc1cc(C(=O)N2CCCC(c3noc(COc4ccccc4)n3)C2)nn1C (stereo not drawn)	·	·	·	30.7%	·	·
O=C(NCc1cc(C(F)(F)F)ccc1Cl)c1cccc2c1C(=O)c1ccc(N3CCC(N4CCCCC4)CC3)cc1S2(=O)=O	5.17µM*	·	2.91µM*	?	·	·
Cc1c(C(=O)O/N=C(\N)c2ccccn2)cccc1[N+](=O)[O-]	?	-38.2%	?	?	?	-21.1%
Cc1oc(-c2cccs2)nc1C(=O)N1CCOCC1	·	·	·	-2.3%	·	·
Oc1ccc(C(c2nnnn2CCc2ccccc2)N2CCN(c3nc4ccccc4s3)CC2)cc1 (stereo not drawn)	16.4µM*	33.3%	13µM*	-17.3%	?	-2.3%
CCCn1c(=O)[nH]c(=O)c2c1nc(-c1ccc(OCC#N)c(OC)c1)n2CCOC	·	·	·	14.4%	·	·
Cc1cc(C)cc(NC(=O)C(=O)NCC2CCCN2S(=O)(=O)c2cccs2)c1 (stereo not drawn)	7.31µM*	·	10.3µM*	11.6%	-28.1%	·
CCOC(=O)C1C(=O)C=C(c2ccc(C)cc2)CC1c1ccco1 (stereo not drawn)	?	1.7%	?	16.9%	17.1%	4.1%
CCCCSc1nc2c([nH]1)c(=O)n(C)c(=S)n2C	-21.9%	·	?	?	·	·
COc1cc(CN2CCC(C(=O)NCCC(C)C)CC2)ccc1OCc1ccccc1	?	3.5%	?	14.7%	?	3.5%
Cn1c(=O)n(C)c2cc(N3CCOCC3)c(NS(=O)(=O)c3ccc(C(C)(C)C)cc3)cc21	7.31µM*	·	4.11µM*	-13.0%	·	·
Cc1ccc(S(=O)(=O)c2nc(-c3ccccc3Cl)oc2N2CCCCCC2)cc1	23.1µM*	·	18.4µM*	-17.8%	·	·
COc1ccccc1C1=NN(C(=O)C(C)C)C(c2ccc3nccnc3c2)C1 (stereo not drawn)	·	·	·	-45.2%	·	·
CC[C@H]1CN(S(=O)(=O)c2ccccc2)CC[C@H]1CC(=O)NCCOC	·	·	·	-8.6%[176 µM]	·	·
COc1ccc(NC(=S)NC(=O)c2csnn2)cc1	1.7%	?	8.9%	?	9.1%	25.7%
O=C(c1cccc(Cl)c1)N1CCN(C(=O)c2nnn3c2COC(c2ccc(F)cc2)C3)CC1 (stereo not drawn)	·	·	·	14.7%	·	·
O=C(c1ccc2c(c1)OCCO2)N1CCc2[nH]nc(-c3ccccc3F)c2C1	·	·	·	39.7%	·	·
Cc1ccnc(NC(=O)c2cc(-c3ccc(Cl)s3)nc3ccccc23)c1	10.3µM*	·	18.4µM*	-26.7%	?	·
